Unmarked numbers belong to inactive results.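 Rule for the calls: active = inhibition of the reporter signal at or above 50%; inactive = inhibition below 50%.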

This is an account of results in PubChem BioAssay.

This assay in a line: inhibitors of poly I:C-induced TLR3 signaling, primary screen, cell-based, poly I:C stimulus, luciferase, 10K MLSCN set (AID 602277). The conditions noted are these: HEK293-TLR3 RL24 IRF3 luciferase reporter, at 10 µM, hits give high values. (In general: A reporter such as luciferase makes a cellular process visible.)
`Cn1c(SCc2cccc3ccccc23)nnc1-c1ccco1`: the inhibition (as a rule, the change of the read-out against control, counted positive when it falls) was -65.7%. In the case of `COc1ccc(CC(=O)OCC(=O)NC(=O)NC2CCCCC2)cc1` it was 15.4%. In the case of `CCn1c(C)nc2cc(C(=O)OC(C(F)(F)C(F)F)C(F)(F)C(F)F)ccc21`, the inhibition is -180%. In the case of `CCCn1c2c(c(O)c(C(=O)NC)c1=O)CCCC2` it was 25.6%; in that of `COCCNC(=O)CN(C)S(=O)(=O)c1ccc2c(c1)OCCO2`, 21.2%; in that of `O=C(CN1C(=O)CC(c2ccco2)Sc2ccccc21)Nc1ccc2c(c1)OCCO2` (stereo not given), 9.54%. Under `COc1ccc2c(c1)CCc1c(C(=O)NCc3cccnc3)noc1-2` stands -67.9%. In the case of `OCc1nc(CO)n(Cc2ccccc2)n1` it was 19.9%.

As for `CC(=O)Nc1ccc(NC(=O)c2ccccc2N(C)S(C)(=O)=O)cc1`, the inhibition was 10.8%. Consider `Cc1noc(NS(=O)(=O)c2ccc(NC(=O)CCC3CCCC3)cc2)c1C`, for which the inhibition is 11.2%. For `CCCNC(=O)c1c(N)n(-c2cc(OC)cc(OC)c2)c2nc3ccccc3nc12`, the inhibition is -6.79%. In the case of `Cc1ccc(CN2C(=O)CCC2C(=O)NCC2CCCO2)cc1` (stereo not given) it was 1.56%; in that of `COc1ccc(CC(NC(C)=O)C(=O)NC2CCN(c3nc(C)cc(C)c3C#N)CC2)c(OC)c1` (stereo not given), -9.61%. As for `CC1(C)CC(=O)c2c(O)cc(O)cc2O1`, the inhibition is -1.77%.

As to `COc1ccc(C2C(C#N)=C(C)NC3=C2C(=O)CC(C)(C)C3)c(OC)c1` (stereo not given), the inhibition was 18.9%. In the case of `CC(C(=O)OCn1nnc2ccccc2c1=O)N1C(=O)c2ccccc2C1=O` (stereo not given) it was 21.1%; in that of `CCOCCn1cnc2sc(C(=O)Nc3nc(C)c(C(=O)OCC)s3)c(C)c2c1=O`, -0.0117%; in that of `CCC(=NC(C)c1ccccc1)c1c(O)n(C)c(=O)n(C)c1=O` (stereo not given), -40%. Regarding `COc1cc(=O)[nH]c(SCc2c(F)c(F)c(F)c(F)c2F)n1`, the inhibition was 22.3%. Turning to `CCCC(=O)N1CCN(c2ccc(NC(=O)c3ccc(Br)o3)cc2)CC1`, the inhibition is -42.4%.

Turning to `COc1ccc(Cc2nn3c(-c4cc(OC)c(OC)c(OC)c4)nnc3s2)cc1`, the inhibition was -1.58%. Take `CC(C)CCNC(=O)CCNS(=O)(=O)c1ccc(Cl)cc1`: the inhibition is 25.9%. Take `CCn1c(C(=O)OC)cc2c1ccn2-c1ccc(F)cc1`: the inhibition was -96.4%.

For `O=C(CSc1nnc(Cc2ccccc2)n1C1CCCCC1)N1CCOCC1`, the inhibition is -20.2%.

For the molecule `CC(=O)c1c(C)[nH]c(C(=O)Nc2ccc3c(c2)OCCO3)c1C`, the inhibition is -58%. As for `COCCn1nnnc1C(C(C)C)N(Cc1cccnc1)Cc1ccccc1Cl` (stereo not given), the inhibition is 31.3%. In the case of `Cc1c(Cc2ccccc2)sc(N)c1C(N)=O` it was 10.8%. In the case of `O=C(CN(c1ccc(F)cc1)S(=O)(=O)c1ccc2c(c1)OCCO2)NCC1CCCO1` (stereo not given) it was 24.3%; in that of `O=C(Nc1ccccc1)c1cccnc1N1CCOCC1`, 19.1%; in that of `Cc1c(NC(=O)CN2c3cccc4cccc(c34)S2(=O)=O)c(=O)n(-c2ccccc2)n1C`, 15.5%. Under `Cc1ccc(S(=O)(=O)NCCC(=O)OCn2nnc3ccccc3c2=O)cc1` stands 28%; under `c1ccc2nc(-c3nc4ccccc4[nH]3)ccc2c1`, -35.5%; under `COc1ccc(-n2nnc3c(=O)n(C/C=C/c4ccccc4)cnc32)cc1`, 7.09%. Take `O=C(Nc1ccccc1C(=O)N1CCCCCC1)c1cccc(S(=O)(=O)N2CCOCC2)c1`: the inhibition is 10.6%.

Turning to `CCOC(=O)C1=C(C)N(C)C(C)=C(C(=O)OCC)C1c1cccnc1`, the inhibition is 6.76%. In the case of `O=C(Nc1ccc(Cc2ccncc2)cc1)C1CC1` it was 15.6%; in that of `CCOC(=O)c1oc2ccccc2c1CSc1nnnn1-c1ccc(OC)cc1`, 30.2%. Under `COc1cc(C2c3c(oc4c(C)cc(C)cc4c3=O)C(=O)N2Cc2cccnc2)cc(OC)c1OC` (stereo not given) stands 3.14%; under `CC(=O)N1CCc2cc(S(=O)(=O)NCCC3=CCCCC3)ccc21`, -2.52%; under `CC1=C(C(=O)OCCOC(C)C)C(c2cc3c(cc2Br)OCO3)C2=C(CCCC2=O)N1` (stereo not given), 26.6%.
